A short description of experiment [1]: inhibitors of TNFa-induced NFkB p65 translocation, primary screen, imaging, HUVEC, MLSMR starter and 10KST1 sets (AID 438;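 active means inhibition above 20% together with a positive visual image hit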;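 further: compound added about 3h40 before a 20 min TNFalpha stimulation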;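 on inhibition: signal is the nuclear over cytoplasmic p65 intensity ratio per well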). Particulars: HUVEC TNFa-induced p65 nuclear translocation; cell count: measured here: nuclei count (cytotoxicity indicator), at 2.08 µM; inhibition: at 2 µM, stronger effect = higher value, 0% TNFa-plus-vehicle, 100% no-TNFa wells.
A short description of experiment [2]: reduction of polyQ htt aggregates in cells – imaging, exon1htt(103Q)mCFP cells, high-content imaging, primary screen (AID 483;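 active means visual image review flags a hit and inhibition of aggregation exceeds 20%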;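 further: compound exposure lasted 3 days before fixation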;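 on nuclei count: percent of the per-plate median nuclei count of sample wells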). Particulars: exon1htt(103Q)mCFP cell line, aggregate imaging, at 2 µM; inhibition of aggregation: stronger effect = higher value; nuclei count: measured here: cell count, toxicity.
Experiment [3] can be described thus: endothelial E-selectin expression blockers – imaging, HUVEC, immunofluorescence, MLSMR starter and 10KST1 sets, primary screen (AID 487;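 active means visually confirmed hit in the image check and inhibition above 20%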;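 on inhibition: signal is fraction of cell area covered by stained E-selectin grains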;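 on nuclei count: 100% = median nuclei count of all wells on the same plate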). Particulars: HUVEC TNFalpha-induced E-selectin immunofluorescence imaging, at 2 µM; inhibition: stronger effect = higher value; nuclei count: measured here: cell number, toxicity.
Experiment [4] deals with Voltage-gated potassium channel subunit beta-2 (Rattus norvegicus) (UniProt P62483). The experiment is described as follows: inhibitors of rat Kvbeta2 reductase activity – biochemical, NADPH fluorescence, primary screen (AID 622).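 Further: slope of raw intensity against log time taken from 70 to 1610 s.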 Particulars: recombinant KvBeta, 4-cyanobenzaldehyde reduction, at 10 µM, stronger effect = higher value.
Chain of Voltage-gated potassium channel subunit beta-2 (Rattus norvegicus) (P62483 whole entry, looked up): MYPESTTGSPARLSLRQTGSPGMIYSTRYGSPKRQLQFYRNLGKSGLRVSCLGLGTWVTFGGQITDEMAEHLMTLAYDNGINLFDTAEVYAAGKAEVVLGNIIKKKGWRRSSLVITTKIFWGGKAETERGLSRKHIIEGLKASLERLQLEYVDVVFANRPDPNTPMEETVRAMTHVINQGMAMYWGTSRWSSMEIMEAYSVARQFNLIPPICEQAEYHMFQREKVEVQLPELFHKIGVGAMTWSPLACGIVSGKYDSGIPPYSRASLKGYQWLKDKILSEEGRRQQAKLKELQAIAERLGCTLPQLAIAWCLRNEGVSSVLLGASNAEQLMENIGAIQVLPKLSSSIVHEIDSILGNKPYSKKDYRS
Experiment [5] shares this target. The experiment is described as follows: enhancers of rat Kvbeta2 NADPH turnover – biochemical, NADPH fluorescence, primary screen (AID 623;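 active means NADPH fluorescence slope more negative than the mean of all samples by about 3 SD, 99.7% confidence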;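 further: fluorescence intensity change per second fitted from 20 to 320 s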). Particulars: Recombinant KvBeta, NADPH fluorescence decrease slope, 10 min; at 10 µM; stronger effect = lower value.
In experiment [6] the target is Alpha-2C adrenergic receptor (Homo sapiens) (UniProt P18825). Put plainly: compounds altering alpha2C-coupled GIRK flux – cell-based, HEK293 alpha2C/GIRK1/2, thallium flux, primary screen (AID 624;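 active means fluorescence slope after compound addition differing from the mean of all screened samples at 99.7% confidence, in either direction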;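 further: slope of fluorescence ratio to pre-addition baseline per second over 15 to 24 s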). Particulars: thallium flux BTC fluorescence, at 10 µM, actives lie on both sides.
Chain of Alpha-2C adrenergic receptor (Homo sapiens) (P18825 whole entry, looked up): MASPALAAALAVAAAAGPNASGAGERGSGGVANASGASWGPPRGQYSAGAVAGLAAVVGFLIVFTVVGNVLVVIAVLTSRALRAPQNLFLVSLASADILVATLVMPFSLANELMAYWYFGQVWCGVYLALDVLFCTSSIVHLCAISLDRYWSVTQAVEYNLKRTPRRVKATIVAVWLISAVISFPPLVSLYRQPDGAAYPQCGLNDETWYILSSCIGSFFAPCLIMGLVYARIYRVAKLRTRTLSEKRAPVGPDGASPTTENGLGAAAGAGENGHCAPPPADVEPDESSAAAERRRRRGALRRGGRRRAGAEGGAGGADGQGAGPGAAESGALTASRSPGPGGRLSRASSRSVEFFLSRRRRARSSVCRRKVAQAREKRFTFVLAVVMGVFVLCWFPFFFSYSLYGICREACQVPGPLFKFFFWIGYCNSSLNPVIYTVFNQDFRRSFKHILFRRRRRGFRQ
Experiment [7] is described as follows: blockers of RIG-like receptor reporter activation – cell-based, Sendai virus stimulus, luciferase, 10K MLSCN set, TLR/RLR signaling modifier project, primary screen (AID 602276;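 active means inhibition at or above 50% at 10 µM; inactive means inhibition below 50%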;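 further: firefly luciferase from ISG56 promoter only with Renilla not read in this screen; 0% = Sendai virus plus DMSO and 100% = medium plus DMSO without virus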). To be noted: HEK293 RL24 IRF3 luciferase reporter, at 10 µM, stronger effect = higher value. In general terms: Reporter assays use an easily measured gene product as a stand-in for the process of interest.

The nature of experiment [8]: TLR3 IRF3 reporter activation blockers – cell-based, poly I:C stimulus, luciferase, 10K MLSCN set, primary screen (AID 602277;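 active means inhibition of the reporter signal at or above 50%; inactive means inhibition below 50%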). To be noted: HEK293-TLR3 RL24 IRF3 luciferase reporter, at 10 µM, stronger effect = higher value.

Active and inactive are the calls of the source.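 How the source made its calls, unless noted: active means fluorescence slope higher than the sample average by over 3 SD (cut at about -0.22 in these data, passing the limit was not always enough); inactive means the rest.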

As usually defined, the inhibition is the change of the read-out against control, counted positive when it falls. On to `CC(=O)c1n[nH]nc1NC(=O)c1ccccc1`, for which the cell count in experiment [1] came out at 574. For the same compound, the inhibition in experiment [1] was -25.8% (inactive); in experiment [3] it was -46.6% (inactive); in experiment [7], 4.32% (inactive); in experiment [8] it was -46% (inactive). Besides, the inhibition of aggregation in experiment [2] was -6.9% (inactive). The results for the nuclei count in experiment [2] and in experiment [3] were 100% and 119%, respectively. In addition, in experiment [4], the fluorescence slope was -0.525 (inactive). For the same compound, the NADPH fluorescence slope in experiment [5] was -2.5e-05 (inactive). In addition, the slope in experiment [6] is 0.00678 (inactive).

With `c1ccc(CCn2nnnc2CN2CCN(C3CCCC3)CC2)cc1`, in experiment [1], the cell count was determined as 290. Besides, the inhibition is -15.4% (inactive) in experiment [1], -40.7% (inactive) in experiment [3], -0.279% (inactive) in experiment [7] and 20.4% (inactive) in experiment [8]. Besides, the inhibition of aggregation in experiment [2] was -9.3% (inactive). For the same compound, the values for the nuclei count in experiment [2] and in experiment [3] were 112% and 118%, respectively. Also, in experiment [4], the fluorescence slope was -0.604 (inactive). Moreover, the NADPH fluorescence slope in experiment [5] is -4.3e-05 (inactive). Also, the slope in experiment [6] is 0.0058 (inactive).

`CC1=C(C)[N+](=O)C2CCCCC2N1[O-]` (centres undefined): the cell count in experiment [1] stood at 705. In addition, the inhibition is 3.9% (inactive) in experiment [1], 58% (inactive) in experiment [3], -0.132% (inactive) in experiment [7] and 16.1% (inactive) in experiment [8]. In addition, the inhibition of aggregation in experiment [2] was 13.8% (inactive). Also, the nuclei count in experiment [2] came out at 104%; in experiment [3], 86.5%. Moreover, the fluorescence slope in experiment [4] was -0.368 (inactive). Besides, in experiment [5], the NADPH fluorescence slope was -0.000147 (inactive). In experiment [6], the slope is 0.00784 (inactive).

Consider `COc1ccc(C)cc1NCc1cccc(OC)c1OC`, for which the cell count in experiment [1] was 335. Moreover, the inhibition in experiment [1] is -7% (inactive); in experiment [3], -41.1% (inactive); in experiment [7], -7.74% (inactive); in experiment [8] it was 24.1% (inactive). In addition, the inhibition of aggregation in experiment [2] was 7% (inactive). The values for the nuclei count in experiment [2] and in experiment [3] were 111% and 110%, respectively. Besides, in experiment [4], the fluorescence slope was -0.496 (inactive). Further, the NADPH fluorescence slope in experiment [5] is -2.7e-05 (inactive). Further, the slope in experiment [6] was 0.00476 (inactive).

In the case of `Cc1cccc(Nc2nc(N)nc(CN3CCC(C(N)=O)CC3)n2)c1C`, the cell count in experiment [1] was found to be 720. Further, the inhibition was -4.3% (inactive) in experiment [1], -35% (inactive) in experiment [3], -22.9% (inactive) in experiment [7] and -60.3% (inactive) in experiment [8]. Also, the inhibition of aggregation in experiment [2] was -5.8% (inactive). For the same compound, the nuclei count in experiment [2] stood at 108%; in experiment [3], 123%. Further, the fluorescence slope in experiment [4] is -0.628 (inactive). The NADPH fluorescence slope in experiment [5] is -2.1e-05 (inactive). Moreover, the slope in experiment [6] was 0.0067 (inactive).

Regarding `CC(C)CCNC(=O)NC(=O)COc1ccccc1C#N`, the cell count in experiment [1] stood at 381. The inhibition in experiment [1] was -23.5% (inactive); in experiment [3], -71.3% (inactive); in experiment [7], -47.7% (inactive); in experiment [8], -112% (inactive). Also, the inhibition of aggregation in experiment [2] is 15.6% (inactive). In addition, the nuclei count in experiment [2] came to 102%; in experiment [3] it was 111%. Besides, the fluorescence slope in experiment [4] is -0.586 (inactive). Moreover, the NADPH fluorescence slope in experiment [5] was -8.5e-06 (inactive). In addition, in experiment [6], the slope was 0.00627 (inactive).

In the case of `O=C(Nc1cccnc1)c1noc2c1CCCCC2`, the cell count in experiment [1] turned out to be 253. Moreover, the inhibition in experiment [1] was -3.9% (inactive); in experiment [3] it was -1.4% (inactive); in experiment [7], 33.4% (inactive); in experiment [8], -4.09% (inactive). In addition, the inhibition of aggregation in experiment [2] is 14.8% (inactive). The figures for the nuclei count in experiment [2] and in experiment [3] were 98.5% and 113%, respectively. In addition, in experiment [4], the fluorescence slope is -0.325 (inactive). Also, in experiment [5], the NADPH fluorescence slope was -1.6e-05 (inactive). Besides, the slope in experiment [6] is 0.00304 (inactive).

Regarding `CSCCC(C(=O)Nc1ccc2c(c1)OCO2)N1C(=O)c2ccccc2C1=O` (centres undefined), the cell count in experiment [1] is 632. In addition, the inhibition is 3.8% (inactive) in experiment [1], -138% (inactive) in experiment [3], 9.29% (inactive) in experiment [7] and 22% (inactive) in experiment [8]. The inhibition of aggregation in experiment [2] is -16.3% (inactive). For the same compound, the nuclei count in experiment [2] was determined as 96.3%; in experiment [3], 107%. Further, the fluorescence slope in experiment [4] is -0.61 (inactive). Moreover, in experiment [5], the NADPH fluorescence slope was -7.2e-06 (inactive). The slope in experiment [6] was 0.006 (inactive).

Regarding `CC1=CC2=C(OC1N(C)C)c1cccc3cccc(c13)C2=O` (centres undefined), the cell count in experiment [1] was determined as 277. Also, the inhibition in experiment [1] is 23.4% (active); in experiment [3], 46.7% (inactive); in experiment [7], 5.12% (inactive); in experiment [8], -3.5% (inactive). In addition, in experiment [2], the inhibition of aggregation was 3.4% (inactive). Also, the nuclei count in experiment [2] amounted to 96.5%; in experiment [3] it was 100%. Further, the fluorescence slope in experiment [4] was -0.493 (inactive). The NADPH fluorescence slope in experiment [5] was 2e-06 (inactive). Besides, the slope in experiment [6] was 0.00351 (inactive).

As to `C=CCSC1=C(C#N)C(c2ccccc2Cl)CC(=O)N1` (centres undefined), the cell count in experiment [1] came to 407. For the same compound, the inhibition in experiment [1] is -6.5% (inactive); in experiment [3], -59% (inactive); in experiment [7] it was 25.7% (inactive); in experiment [8], 14.1% (inactive). For the same compound, the inhibition of aggregation in experiment [2] is 28.2% (inactive). Moreover, the values for the nuclei count in experiment [2] and in experiment [3] were 74.3% and 171%, respectively. In experiment [4], the fluorescence slope is -0.561 (inactive). The NADPH fluorescence slope in experiment [5] was 5.8e-06 (inactive). Besides, the slope in experiment [6] was 0.0048 (inactive).

For the compound `COc1ccc(-n2ncc3c(NCCCN4CCOCC4)ncnc32)cc1`, the cell count in experiment [1] was 340. The inhibition in experiment [1] was 1.4% (inactive); in experiment [3], 1.8% (inactive); in experiment [7] it was 44.5% (inactive); in experiment [8], 7.05% (inactive). Also, the inhibition of aggregation in experiment [2] was -6.2% (inactive). The values for the nuclei count in experiment [2] and in experiment [3] were 116% and 118%, respectively. In addition, the fluorescence slope in experiment [4] is -0.59 (inactive). Moreover, in experiment [5], the NADPH fluorescence slope was -5.4e-05 (inactive). The slope in experiment [6] was 0.00402 (inactive).

As for `CSc1ccc(Cn2nnc(C(=O)NCc3ccccc3)c2N)cc1`, the cell count in experiment [1] is 570. The inhibition is -2.3% (inactive) in experiment [1], -74.8% (inactive) in experiment [3], 5.71% (inactive) in experiment [7] and 12.9% (inactive) in experiment [8]. The inhibition of aggregation in experiment [2] was 17.3% (inactive). The nuclei count was determined as 100% in experiment [2] and 134% in experiment [3]. The fluorescence slope in experiment [4] was -0.478 (inactive). Further, the NADPH fluorescence slope in experiment [5] was -2e-05 (inactive). In addition, the slope in experiment [6] was 0.00597 (inactive).

Consider `O=C(Cn1nc(Cc2ccncc2)c2ccccc2c1=O)N1CCc2ccccc2C1`, for which, in experiment [1], the cell count is 726. Further, the inhibition in experiment [1] was -7.3% (inactive); in experiment [3] it was -57.6% (inactive); in experiment [7], -3.59% (inactive); in experiment [8], 15.5% (inactive). The inhibition of aggregation in experiment [2] is -6.8% (inactive). The nuclei count in experiment [2] is 103%; in experiment [3], 122%. Further, the fluorescence slope in experiment [4] was -0.527 (inactive). For the same compound, in experiment [5], the NADPH fluorescence slope was -2.1e-05 (inactive). Further, the slope in experiment [6] was 0.0064 (inactive).

With `COc1ccc(C2C3=C(OC(C)=O)c4ccccc4C3=Nc3c2c(=O)n(C)c(=O)n3C)cc1` (centres undefined), the cell count in experiment [1] amounted to 657. For the same compound, the inhibition in experiment [1] is 0.2% (inactive); in experiment [3] it was -72.4% (inactive); in experiment [7] it was 12.9% (inactive); in experiment [8], 12.4% (inactive). For the same compound, in experiment [2], the inhibition of aggregation was -0.9% (inactive). Moreover, the nuclei count came out at 103% in experiment [2] and 116% in experiment [3]. In experiment [4], the fluorescence slope was -0.41 (inactive). Also, the NADPH fluorescence slope in experiment [5] was -3.9e-05 (inactive). Moreover, the slope in experiment [6] was 0.00537 (inactive).

These data come from PubChem BioAssay.
